# Assay results: PubChem BioAssay
# Calls of active or inactive are those of the source. Cut-off read from the data, not from the text of the source, unless noted: active = inhibition above about 80%; inactive = the rest.
# Columns and labels:
# [1] = growth inhibition, single agent or in combination, cell-based, chromothripsis tumors, cisplatin or BGB combos (AID 1671449); settings: LFS_MB_P medulloblastoma cells;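 note: cells exposed for 96 hours; 0% = vehicle DMSO and 100% = killing by high DMSO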
# [2] = growth inhibition, single agent and combos, cell-based, chromothripsis tumors, cisplatin or BGB combos (AID 1671450); settings: HDN33 neuroblastoma cells, stronger effect = higher value;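 note: cells exposed to compound for four days; 0% = vehicle DMSO and 100% = cell killing by high DMSO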
# [3] = growth inhibition, single agents and combos, ICB984, cell-based, cisplatin or BGB combos, synergistic combos for chromothripsis tumors (AID 1671451; call rule not given here;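 note: cells exposed for 96 hours before readout; 0% = vehicle DMSO and 100% = killing by high DMSO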); settings: ICB984 medulloblastoma cells, drug combinations, stronger effect = higher value
# [4] = growth inhibition, single agents and combos, LFS_MB_1R, cell-based, cisplatin or BGB combos, synergistic combos for chromothripsis tumors (AID 1671452); settings: LFS_MB_1R medulloblastoma cells, stronger effect = higher value;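 note: cells exposed for 96 hours before readout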
# [5] = growth inhibition, single agents and combos, HTB85, cell-based, BGB or cisplatin IC20 combos, synergistic combos for chromothripsis tumors (AID 1671453); settings: HTB85 osteosarcoma cells, drug combinations, stronger effect = higher value;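 note: cells exposed for 96 hours before readout; 0% = vehicle DMSO and 100% = high DMSO killing control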
# [6] = growth inhibition, single agents and combos, CRL2098, cell-based, BGB or cisplatin IC20 combos, synergistic combos for chromothripsis tumors (AID 1671454); settings: CRL2098 osteosarcoma cells, drug combinations, stronger effect = higher value;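 note: cells exposed for 96 h before readout; 0% = vehicle DMSO and 100% = killing by high DMSO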
# [7] = growth inhibition, single agents and combos, HD-MB03, cell-based, BGB or cisplatin IC20 combos, synergistic combos for chromothripsis tumors (AID 1671455; in the data active = inhibition above about 83%;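 note: 0% = vehicle DMSO and 100% = high DMSO as cytotoxic control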); settings: HD-MB03 medulloblastoma cells, stronger effect = higher value
# [8] = growth inhibition, single agents and combos, UWB1.289, cell-based, BGB or cisplatin combos, synergistic combos for chromothripsis tumors (AID 1671456); settings: UWB1.289 ovarian carcinoma cells, stronger effect = higher value;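 note: cells exposed to compound for four days; 0% = vehicle DMSO and 100% = killing by high DMSO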
# [9] = growth inhibition, single agents and combos, LFS_MB_2R, cell-based, cisplatin combos, synergistic combos for chromothripsis tumors (AID 1671457); settings: LFS_MB_2R medulloblastoma cells, stronger effect = higher value;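 note: cells exposed to compound for four days before readout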
# [10] = growth inhibition, MDA-MB-436, cell-based, BGB or cisplatin combos, synergistic combos for chromothripsis tumors (AID 1671458; call rule not given here;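 note: cells exposed for 96 hours; 0% = vehicle DMSO and 100% = killing by high DMSO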); settings: MDA-MB-436 breast carcinoma growth inhibition, drug combinations, stronger effect = higher value
# [11] = UWB1.289_BRCA1 ovarian cancer growth, cell-based, BGB or cisplatin combinations (AID 1671459); settings: UWB1.289 BRCA1 ovarian carcinoma, drug combinations, stronger effect = higher value
# [12] = drug combination toxicity in non-malignant astrocytes – cell-based, BGB or cisplatin IC20 combos, cytotoxicity control for chromothriptic childhood tumor combination screen (AID 1671460); settings: Human astrocytes, viability inhibition, drug combinations, at 0.5 µM, stronger effect = higher value;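 note: cells exposed to compounds for 96 hours before viability readout; 0% = vehicle and 100% = killing control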
# [13] = BT084 cell growth, single and combined drugs, ICGC_MB145, cisplatin and BGB IC40 combos (AID 1671461); settings: BT084 medulloblastoma cells, drug combinations, stronger effect = higher value;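 note: cells exposed to drugs for 96 hours; 0% = vehicle DMSO and 100% = high DMSO full killing control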
# [14] = RCMB18 cell growth, single agent and combined, cisplatin and BGB IC40 combos (AID 1671462); settings: RCMB18 medulloblastoma cells, stronger effect = higher value;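 note: cells exposed to compound for four days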
# [15] = CRL1545 cell growth, single agent and combined, cisplatin and BGB IC20 combos (AID 1671464); settings: CRL1545 osteosarcoma cells, stronger effect = higher value;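 note: cells exposed to compound for 96 hours before readout; 0% = vehicle DMSO and 100% = high DMSO killing control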
# [16] = at 0.5 µM, stronger effect = higher value
# [17] = measured here: combination with BGB IC20, at 0.005 µM
# [18] = measured here: combination with BGB IC40, at 0.005 µM
# [19] = measured here: combination with BGB IC40, at 0.05 µM
# [20] = measured here: combination with cisplatin, at 0.5 µM, stronger effect = higher value
# [21] = measured here: combination with cisplatin, at 5 µM, stronger effect = higher value
# [22] = measured here: with BGB IC20 combination, at 0.5 µM
# [23] = measured here: with cisplatin IC20 combination, at 0.5 µM
# [24] = measured here: 5 uM single agent, at 5 µM
# [25] = measured here: combination with cisplatin, at 0.5 µM
# [26] = measured here: combination with cisplatin, at 5 µM
# [27] = measured here: with BGB IC20, at 0.5 µM
# [28] = measured here: with BGB IC20, at 5 µM
# [29] = measured here: with cisplatin IC20, at 0.5 µM
# [30] = measured here: with cisplatin IC20, at 5 µM
# [31] = measured here: combination with BGB at IC20, at 0.5 µM
# [32] = measured here: combination with cisplatin at IC20, at 0.5 µM
# [33] = measured here: combo with BGB at IC20, at 0.5 µM
# [34] = measured here: combo with cisplatin at IC20, at 0.5 µM
# [35] = measured here: inhibition with BGB combination, at 0.05 µM
# [36] = measured here: inhibition with cisplatin combination, at 0.05 µM
# [37] = measured here: BGB combination, at 0.5 µM
# [38] = measured here: BGB combination, at 5 µM
# [39] = measured here: cisplatin combination, at 0.5 µM
# [40] = measured here: cisplatin combination, at 5 µM
# [41] = BGB combination, concentration series, at 5 µM
# [42] = cisplatin combination, concentration series, at 5 µM
# [43] = measured here: combo with BGB IC20
# [44] = measured here: combo with cisplatin IC20
# [45] = cisplatin combination, at 0.5 µM
# [46] = measured here: BGB IC40 combination 0.05 uM, at 0.05 µM
# [47] = measured here: BGB IC40 combination, at 0.05 µM
compound,measurement,setting,value
Cc1cc(C)cc(C(=O)NOCCCCCC(=O)NO)c1,inhibition,[1]; [16],-18.6% (inactive)
same,inhibition,[1]; [17],-25.1%
same,inhibition,[1]; [18],-71.8%
same,inhibition,[1]; [19],-38.3%
same,inhibition,[1]; [20],23.3%
same,inhibition,[1]; [21],101%
same,inhibition,"[2]; BGB combo, at 5 µM",98%
same,inhibition,[2]; at 0.5 µM,16.4% (inactive)
same,inhibition,"[2]; cisplatin combo, at 5 µM",99.6%
same,inhibition,[2]; [22],11.9%
same,inhibition,[2]; [23],14.2%
same,inhibition,"[2]; single agent, at 5 µM",99.6%
same,inhibition,"[3]; BGB IC20 combo, at 0.005 µM",3.29%
same,inhibition,"[3]; BGB IC40 combo, at 0.005 µM",-11.3%
same,inhibition,"[3]; BGB IC40 combo, at 0.05 µM",93.2%
same,inhibition,[3]; at 0.5 µM,-24.3% (inactive)
same,inhibition,"[3]; cisplatin combo, at 0.05 µM",93.4%
same,inhibition,"[3]; cisplatin combo, at 0.5 µM",-27.8%
same,inhibition,"[3]; cisplatin combo, at 5 µM",-32.7%
same,inhibition,[3]; [24],-20.9%
same,inhibition,[4]; at 0.5 µM,21.5% (inactive)
same,inhibition,[4]; [19],-19%
same,inhibition,[4]; [25],16.6%
same,inhibition,[4]; [26],97%
same,inhibition,[5]; at 0.5 µM,15.3% (inactive)
same,inhibition,[5]; [27],4.55%
same,inhibition,[5]; [28],96.8%
same,inhibition,[5]; [29],32.1%
same,inhibition,[5]; [30],99.4%
same,inhibition,"[5]; single agent, at 5 µM",98.4%
same,inhibition,[6]; at 0.5 µM,-44.3% (inactive)
same,inhibition,[6]; [31],-68.4%
same,inhibition,[6]; [32],-43.7%
same,inhibition,[7]; at 0.5 µM,53.4% (inactive)
same,inhibition,[7]; [33],36.6%
same,inhibition,[7]; [34],95.8%
same,inhibition,[8]; at 0.5 µM,35% (inactive)
same,inhibition,[8]; [35],-9.28%
same,inhibition,[8]; [36],-8.14%
same,inhibition,[9]; at 0.5 µM,8.45% (inactive)
same,inhibition,[9]; [25],32.9%
same,inhibition,[9]; [26],102%
same,inhibition,[10]; at 0.5 µM,7.8% (inactive)
same,inhibition,[10]; [37],-12.2%
same,inhibition,[10]; [38],42.5%
same,inhibition,[10]; [39],-3.09%
same,inhibition,[10]; [40],53.9%
same,inhibition,[11]; [41],92.6%
same,inhibition,[11]; at 0.5 µM,33.7% (inactive)
same,inhibition,[11]; [42],110%
same,inhibition,[12],38% (inactive)
same,inhibition,[12]; [43],37.9%
same,inhibition,[12]; [44],25.6%
same,inhibition,[13]; at 0.5 µM,35.6% (inactive)
same,inhibition,[13]; [45],32.4%
same,inhibition,"[13]; cisplatin combination, at 5 µM",98.6%
same,inhibition,[13]; [46],-14.5%
same,inhibition,"[13]; single agent, at 5 µM",105%
same,inhibition,[14]; at 0.5 µM,21.6% (inactive)
same,inhibition,"[14]; cisplatin combo, at 5 µM",92.9%
same,inhibition,[14]; [47],-1.76%
same,inhibition,[14]; [25],22.3%
same,inhibition,"[14]; single agent, at 5 µM",89.9%
same,inhibition,[15]; at 0.5 µM,75.7% (inactive)
same,inhibition,[15]; [22],64.9%
same,inhibition,[15]; [23],80.7%
same,inhibition,"[15]; single agent, at 0.05 µM",5.92%
same,inhibition,"[15]; single agent, at 5 µM",72.3%
N#Cc1ccc(OC2CCC(NC(=O)CCSc3nc4ccccc4c(=O)[nH]3)CC2)cc1 (stereo unspecified),inhibition,[1]; [16],-11.7% (inactive)
same,inhibition,[1]; [17],-15.6%
same,inhibition,[1]; [18],-25.5%
same,inhibition,[1]; [19],-19.3%
same,inhibition,[1]; [20],-29.6%
same,inhibition,[1]; [21],-57.3%
same,inhibition,"[2]; BGB combo, at 5 µM",8.7%
same,inhibition,[2]; at 0.5 µM,15.1% (inactive)
same,inhibition,"[2]; cisplatin combo, at 5 µM",37.4%
same,inhibition,[2]; [22],12.5%
same,inhibition,[2]; [23],15.6%
same,inhibition,"[2]; single agent, at 5 µM",35.9%
same,inhibition,"[3]; BGB IC20 combo, at 0.005 µM",-4.21%
same,inhibition,"[3]; BGB IC40 combo, at 0.005 µM",-8.75%
same,inhibition,"[3]; BGB IC40 combo, at 0.05 µM",7.9%
same,inhibition,[3]; at 0.5 µM,-30.9% (inactive)
same,inhibition,"[3]; cisplatin combo, at 0.05 µM",4.58%
same,inhibition,"[3]; cisplatin combo, at 0.5 µM",-24.9%
same,inhibition,"[3]; cisplatin combo, at 5 µM",-26.6%
same,inhibition,[3]; [24],2.34%
same,inhibition,[4]; at 0.5 µM,-15.5% (inactive)
same,inhibition,[4]; [19],-12.5%
same,inhibition,[4]; [25],-1.66%
same,inhibition,[4]; [26],-48.1%
same,inhibition,[5]; at 0.5 µM,8.65% (inactive)
same,inhibition,[5]; [27],1.42%
same,inhibition,[5]; [28],-9.23%
same,inhibition,[5]; [29],9.73%
same,inhibition,[5]; [30],-13.4%
same,inhibition,"[5]; single agent, at 5 µM",12.3%
same,inhibition,[6]; at 0.5 µM,-13.9% (inactive)
same,inhibition,[6]; [31],25.6%
same,inhibition,[6]; [32],-58.5%
same,inhibition,[7]; at 0.5 µM,5.55% (inactive)
same,inhibition,[7]; [33],2.46%
same,inhibition,[7]; [34],7.46%
same,inhibition,[8]; at 0.5 µM,13.3% (inactive)
same,inhibition,[8]; [35],-10.8%
same,inhibition,[8]; [36],9.73%
same,inhibition,[9]; at 0.5 µM,-13.3% (inactive)
same,inhibition,[9]; [25],-14.4%
same,inhibition,[9]; [26],-3.9%
same,inhibition,[10]; at 0.5 µM,3.61% (inactive)
same,inhibition,[10]; [37],-7.72%
same,inhibition,[10]; [38],-9.87%
same,inhibition,[10]; [39],1.31%
same,inhibition,[10]; [40],0.512%
same,inhibition,[11]; [41],24.2%
same,inhibition,[11]; at 0.5 µM,9.54% (inactive)
same,inhibition,[11]; [42],-12.4%
same,inhibition,[12],37.4% (inactive)
same,inhibition,[12]; [43],26.2%
same,inhibition,[12]; [44],40.6%
same,inhibition,[13]; at 0.5 µM,0.647% (inactive)
same,inhibition,[13]; [45],-17.2%
same,inhibition,"[13]; cisplatin combination, at 5 µM",-3.13%
same,inhibition,[13]; [46],-41.1%
same,inhibition,"[13]; single agent, at 5 µM",-16.5%
same,inhibition,[14]; at 0.5 µM,7.33% (inactive)
same,inhibition,"[14]; cisplatin combo, at 5 µM",-24.6%
same,inhibition,[14]; [47],-11.2%
same,inhibition,[14]; [25],27.6%
same,inhibition,"[14]; single agent, at 5 µM",-12.9%
same,inhibition,[15]; at 0.5 µM,-30% (inactive)
same,inhibition,[15]; [22],-19.6%
same,inhibition,[15]; [23],-37.4%
same,inhibition,"[15]; single agent, at 0.05 µM",34.4%
same,inhibition,"[15]; single agent, at 5 µM",4.49%
